# Reference: PubChem BioAssay AID1508622 (National Center for Advancing Translational Sciences (NCATS), 2021)
# A number with no mark means an inactive call. Activity calls are given as the source filed them. The call rests on the fitted dose curve; in most records, active means well fitted activation curve with a large enough effect; inconclusive means small, poorly fitted or top-dose-only effect; inactive means no such curve, though single readings can be large or run the other way.
# Experiment: Confirmatory qHTS for Identification of Small Molecule Activators of Huntingtin-Antisense Promoter Activity
# Conditions: HEK293 HTT-AS promoter firefly luciferase reporter, 24 h; series mostly up to 57.5 µM; activity change, positive = activation: at the top concentration
# From the text: Assay Provider: Russell L. Margolis M.D.
# Department Neurology, Johns Hopkins University School of Medicine, Baltimore, MD
# Huntington's Disease (HD) is a neurodegenerative disorder caused by a CAG repeat expansion in exon 1 of huntingtin (HTT). While there are currently no disease-modifying treatments for HD, recent efforts have focused on development of nucleotide-based therapeutics to lower HTT expression. As an alternative to siRNA or oligonucleotide methods, we hypothesized that suppression of HTT expression might be accomplished by small molecules that either (1) directly decrease HTT expression by suppressing HTT promoter activity or (2) indirectly decrease HTT expression by increasing the promoter activity of HTT-AS, the gene antisense to HTT that appears to inhibit expression of HTT.
# We developed and employed a high throughput screen for modifiers of HTT and HTT-AS promoter activity using luminescent reporter HEK293 cells; of the 52,041 compounds tested, we identified 898 replicable hits. We used a rigorous stepwise approach to assess compound toxicity and the capacity of the compounds to specifically lower huntingtin protein in 5 different cell lines, including HEK293 cells, HD lymphoblastoid cells, mouse primary neurons, HD iPSCs differentiated into cortical-like neurons, and HD hESCs. We found no compounds which were able to lower huntingtin without lowering cell viability in all assays, though the potential efficacy of a few compounds at non-toxic doses could not be excluded.
# SEQUENCE No. (1, 2, 3, etc.); […] (e.g., Cells, Incubation, Reagent, etc.); VALUE and DESCRIPTION.
# 1; Reagent; 4 uL; 2,500 Hek293 luciferase reporter cells per wells
# 3; Compound; 23 nL; Control inhibitor / compound library
# 5; Reagent; 2.5 uL; Firefly Luc reagent; Dual-Glo Luciferase Reporter Assay System (Promega)
# 6; Time; 10 min; room temperature incubation
# 7; Detection; Luminescence; FLuc
# NOTES (numbers refer to sequence above)
# 1; High-throughput screening, measuring luminescence from a Hek293 luciferase reporter, was performed in 1,536 well white-walled tissue-culture treated plates. 2,500 cells were plated in 4 uL of Opti-MEM per well using a Multidrop Combi Reagent Dispenser (ThermoFisher).
# 2; Assay plates were cultured for 24 hours.
# 3; Control inhibitor (PTC124; final concentration of 50 uM) and compound library (at final concentrations of 460 nM - 57.5 uM) were added to the assay plate using the Kalypsis Pintool Robotic System equipped with 1536 pinheads.
# 4; Cells were then incubated for 24 hours at 37C prior to luminescence measurements.
# 5; In all cases, luminescence was measured using the Dual-Glo Luciferase Reporter Assay System (Promega) following the manufacturer's instructions.
# 6; Room temperature incubation.
# 7; Luminescence signal was obtained using the PerkinElmer ViewLux plate reader. Results were normalized to vehicle control (0% activity) and zero RLU (-100% activity).
# Potency means the concentration at half of the fitted maximal effect.
SMILES,"activity change, positive = activation [%]",Potency
CCOc1ccc(NC(=O)c2c(Nc3ccccc3C)sc(C(=O)c3ccccc3)c2N)cc1,-10.4,–
O=C(NCC(c1ccccc1)c1ccccc1)c1nn(-c2ccccc2F)nc1CO,-65.2,–
CCOC(=O)C1=C(CN2CCN(c3ccccc3F)CC2)NC(=O)NC1c1ccc(OC)cc1 (stereo not given),-66.6,–
COc1ccc(C2=C(C)C(=O)N(Cc3ccc(C(=O)Nc4cccc(F)c4)cc3)S2(=O)=O)cc1,-41.6,–
O=C(Nc1ccc(S(=O)(=O)N(Cc2ccccc2)c2ccccc2)cc1)c1ccc(F)cc1,-73.5,–
O=C(Nc1ccc(Cl)c(Cl)c1)N(Cc1c[nH]c2ccccc12)C1CCCCC1,–,2.39 µM (active)
Cc1cc(SCC(=O)Nc2nsc(-c3ccc(C(C)(C)C)cc3)n2)nc2ccccc12,–,2.69 µM (active)
CC(C)c1ccc(NC(=O)c2ccc(F)c(S(=O)(=O)N3CCc4ccccc43)c2)cc1,-31.5,–
O=C(COCc1cc(-c2cccs2)on1)N1CCN(c2cccc(Cl)c2)CC1,-13.4,–
COc1ccc(NC(=O)CN2CCCN(S(=O)(=O)c3ccc(Br)cc3)CC2)c(OC)c1,-29.8,–
Cc1ccccc1NC(=O)c1c(NC(=O)C(F)(F)F)sc2c1CCCCC2,-91.3,–
CCC(=O)C1=C(c2cccc([N+](=O)[O-])c2)N(C(=O)CC)n2c(nnc2C2CCCCC2)S1,-47.3,–
CCN(C(=O)c1cc2c(s1)-c1ccccc1OC2)c1cccc(C(F)(F)F)c1,-30.3,–
CCN(C(=O)CSc1nc(-c2ccccc2)no1)c1cccc(C)c1,14.2,–
CC1=C(C(=O)OCc2ccc(C)cc2)C(c2ccccc2Cl)CC(=O)N1 (stereo not given),-40,–
COc1ccc(NC(=O)c2ccc(-c3nc(CSc4ccc(C)cc4)c(C)o3)cc2)cc1Cl,-52.9,–
CC(=O)N1CCCc2cc(S(=O)(=O)N3CCN(c4ccccc4F)CC3)ccc21,-37,–
Cc1cc(NC(=O)c2cc(-c3ccc(Cl)cc3)on2)nn1Cc1ccc(Cl)cc1,-13.6,–
Cc1ccc(S(=O)(=O)n2nc(-c3ccccc3)nc2NCc2ccccc2Cl)cc1,-23.3,–
CCOc1ccc(-c2nc(CSCC(=O)NCCc3ccc(OCC)c(OCC)c3)c(C)o2)cc1,-49.7,–

SMILES,"activity change, positive = activation [%]",Potency
CCS(=O)(=O)c1ncc(Cl)c(C(=O)NCc2ccc(OC)cc2)n1,-95.5,–
COc1ccc(CNS(=O)(=O)c2ccc(N3CCCCS3(=O)=O)cc2)cc1,-94,–
CN(C)S(=O)(=O)c1ccc(C(=O)NCCSc2c(-c3ccc(Br)cc3)[nH]c3ccccc23)cc1,-13.9,–
Cc1ccc(CNC(=O)c2ccc(CSc3nc4ccncc4n3Cc3ccc(C)cc3)cc2)cc1,-18.4,–
CCS(=O)(=O)N1CC(CC#N)(n2cc(-c3ncnc4[nH]ccc34)cn2)C1,–,30.1 µM (active)
COc1ccc([C@@H]2CNC(=O)C2)cc1OC1CCCC1,2.02,–
CCCS(=O)(=O)NCCc1sc2nc(-c3ccc(F)cc3)nn2c1C,-91,–
COc1ccc(C(C)n2c(C)c3c(C)nnc(C)c3c2C)cc1 (stereo not given),-16.4,–
Fc1cc(Br)ccc1Nc1c2c(nc3nc(-c4cccs4)nn13)CCCC2,-49.7,–
CCSc1ncc(Cl)c(C(=O)Nc2ccc(S(=O)(=O)N3CCCCC3)cc2)n1,-39.5,–
COc1cc(CN2CCc3nc(N4CCN(c5ccccc5F)CC4)ncc3C2)ccc1OC(C)C,-71.5,–
Cc1cc(C)c(S(=O)(=O)NCCc2sc3nc(-c4ccc(F)cc4)nn3c2C)c(C)c1,-92.7,–
CC(=O)Nc1ccc(S(=O)(=O)Nc2cc(-c3cn4ccccc4n3)ccc2C)cc1,–,10.7 µM (active)
CCOC(=O)c1cc(-c2ccc(F)cc2)n(CCC(=O)NCCc2ccc(C)cc2)c1C,-9.24,–
COc1cccc(-c2nc(CS(=O)CC(=O)N3CCN(c4cccc(C(F)(F)F)c4)CC3)c(C)o2)c1 (stereo not given),-59.5,–
CCN1C(=O)c2ccccc2Sc2ccc(NC(=O)c3cccc(C)c3)cc21,-40.2,–
Cc1cccc(-n2nc(C)c(C(=O)N3CCN(c4ccccc4)CC3)c2-n2cccc2)c1,-44.8,–
Cc1oc(-c2cccc(Cl)c2)nc1CN1CCC(C(=O)NCCCN2CCN(c3ccc(F)cc3)CC2)CC1,-80.7,–
Cc1ccc(Cn2cc(/C=C(/C#N)C(=O)Nc3cccc(Cl)c3)c3ccccc32)cc1,-48.6,–
Cc1ccc(C)c(-n2nnc(C(=O)Nc3ccc(Br)cc3)c2C)c1,-81.3,–
